{"source": "PubChem BioAssay", "note": "Active and inactive are the calls of the source. No rule for the calls is given here."}
{"target": "Pantothenate synthetase (Mycobacterium tuberculosis (strain ATCC 25618 / H37Rv)) (UniProt P9WIL5)", "sequence (P9WIL5 whole entry, looked up)": "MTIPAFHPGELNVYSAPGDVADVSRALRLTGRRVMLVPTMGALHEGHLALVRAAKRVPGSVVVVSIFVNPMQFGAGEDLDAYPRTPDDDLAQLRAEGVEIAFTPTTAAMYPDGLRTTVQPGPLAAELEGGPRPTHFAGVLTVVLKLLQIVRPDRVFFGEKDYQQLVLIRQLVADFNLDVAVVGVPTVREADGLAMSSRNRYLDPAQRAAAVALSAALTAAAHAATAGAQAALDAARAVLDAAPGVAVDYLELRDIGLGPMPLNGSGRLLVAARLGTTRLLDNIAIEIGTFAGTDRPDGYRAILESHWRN", "assay": "Coupled enzyme confirmation of inhibitors against recombinant Mtb PanC (AID 375);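 also: 0% = full reaction with vehicle and 100% = no enzyme background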", "conditions": "coupled enzyme assay; at 10 µM, hits give high values"}
{"smiles": "COc1cccc(/C=N/n2c(C)nc3ccccc32)c1OC", "inhibition": "0% (inactive)"}
{"smiles": "Cc1ccc(Nc2nc(CSc3nnc(-c4cccs4)o3)cs2)cc1", "inhibition": "0% (inactive)"}
{"smiles": "O=C(O)c1cccc(NC(=O)C23CC4CC(C2)CC(n2cnc(Cl)n2)(C4)C3)c1", "inhibition": "1% (inactive)"}
{"smiles": "O=C(NCCCN1CCOCC1)C1CC(=O)N(CCc2ccccc2)C1", "note": "(stereo not drawn)", "inhibition": "4% (inactive)"}
{"smiles": "Nc1c(S(=O)(=O)c2cccs2)c2nc3ccccc3nc2n1CC1CCCO1", "note": "(stereo not drawn)", "inhibition": "0% (inactive)"}
{"smiles": "CC(NS(=O)(=O)c1ccc(F)cc1)C(c1cccs1)N1CCN(C)CC1", "note": "(stereo not drawn)", "inhibition": "0% (inactive)"}
{"smiles": "COc1ccc(-n2c(=O)c3c4c(sc3n3c(C)nnc23)CCCC4)cc1", "inhibition": "3% (inactive)"}
{"smiles": "Cc1ccc(OC(=O)CCc2c(C)nc3ncnn3c2C)cc1", "inhibition": "0% (inactive)"}
{"smiles": "COc1cc(OC)c(C2N(C)c3ccccc3N2C)cc1OC", "inhibition": "0% (inactive)"}
{"smiles": "CCOC(=O)N1CCN(C(=O)CCc2ccc(S(=O)(=O)NCCc3ccccc3)cc2)CC1", "inhibition": "3% (inactive)"}
{"smiles": "CCCNC(=O)NC(C(=O)OC)C12CC3CC(CC(C3)C1)C2", "note": "(stereo not drawn)", "inhibition": "3% (inactive)"}
{"smiles": "OC[C@H]1O[C@@H](n2cnc3c(Nc4ccccc4)ncnc32)[C@H](O)[C@@H]1O", "inhibition": "1% (inactive)"}
{"smiles": "CCCn1c(=NC(C)=O)c(C#N)cc2c(=O)n3cccc(C)c3nc21", "inhibition": "0% (inactive)"}
{"smiles": "Cc1ccc2cc(CN(CCN3CCCC3)C(=O)Nc3ccc(F)cc3)c(=O)[nH]c2c1C", "inhibition": "0% (inactive)"}
{"smiles": "CCCN(CCC)c1nc2ccccc2n2c(C)nnc12", "inhibition": "4% (inactive)"}
{"smiles": "Cc1cnc(C(=O)Nc2ccc(N3CCOCC3)cc2)cn1", "inhibition": "4% (inactive)"}
{"smiles": "COc1ccc(N2CCN(C(=O)CSc3nnc(Cn4nnc5ccccc54)n3C)CC2)cc1", "inhibition": "0% (inactive)"}
{"smiles": "Cc1cc(C(=O)COc2cccc3cccnc23)c(C)n1C", "inhibition": "0% (inactive)"}
{"smiles": "CC1Cc2ccccc2N1C(=O)Cc1cccs1", "note": "(stereo not drawn)", "inhibition": "3% (inactive)"}
{"smiles": "O=c1[nH]c2sc3c(c2c2nncn12)CCCC3", "inhibition": "0% (inactive)"}
{"smiles": "CCOC(=O)Cn1nnnc1C(C(C)C)N(Cc1cc2c(C)cc(C)cc2[nH]c1=O)C1CCCC1", "note": "(stereo not drawn)", "inhibition": "0% (inactive)"}
{"smiles": "C=CCN1C(=O)C2(c3ccccc31)C1CCCC=C1C(C#N)=C(N)C2(C#N)C#N", "note": "(stereo not drawn)", "inhibition": "0% (inactive)"}
{"smiles": "CCCCNC(=O)OC(C)CNC(=O)Oc1cccc(C)c1", "note": "(stereo not drawn)", "inhibition": "0% (inactive)"}
